Compounds without any hit were thinned out: in the full panel of roughly 79,000, 15% have a hit. Calls of active or inactive are those of the source. Rule as the data show it: active = growth inhibition above about 70%; inactive = the rest.
Legend:
[1] = NCI Yeast Anticancer Drug Screen. Data for the rad50 strain (AID 155);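 also: 0% = growth of vehicle-only cultures of the same strain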; conditions: S. cerevisiae rad50 strain growth inhibition, hits give high values
Method in brief: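 Vehicle-treated cultures provide the reference for the growth inhibition reported for compound-exposed, repair-deficient yeast.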

[2] = NCI Yeast Anticancer Drug Screen. Data for the mec2-1 strain (AID 157); conditions: S. cerevisiae mec2-1 strain, hits give high values
Method in brief: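 Strain: mec2-1 (DNA repair/cell cycle alteration). Compound exposure, then growth measured; inhibition expressed relative to vehicle.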

[3] = NCI Yeast Anticancer Drug Screen. Data for the sgs1 mgt1 strain (AID 161);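 also: 0% = growth of cultures given vehicle only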; conditions: S. cerevisiae sgs1 mgt1 strain, hits give high values
Method in brief: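 Read-out: growth inhibition vs vehicle controls. Cells: mutant yeast strain deficient in DNA damage repair.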

[4] = NCI Yeast Anticancer Drug Screen. Data for the cln2 rad14 strain (AID 165);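 also: 0% = growth equal to vehicle treated cultures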; conditions: S. cerevisiae cln2 rad14 strain, hits give high values
Method in brief: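 Compounds are applied to the cln2 rad14 yeast strain, and growth is then compared with that of vehicle-treated cultures to give inhibition.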

[5] = NCI Yeast Anticancer Drug Screen. Data for the bub3 strain (AID 167); conditions: S. cerevisiae bub3 mutant strain, hits give high values
Method in brief: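 Mutant yeast screening strain plus compound; vehicle-treated cultures serve as the 0% inhibition reference.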

[6] = NCI Yeast Anticancer Drug Screen. Data for the mlh1 rad18 strain (AID 175); conditions: S. cerevisiae mlh1 rad18 strain growth inhibition, hits give high values
Method in brief: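 Read-out is yeast growth inhibition, calculated against vehicle-only controls. The compound was applied to a strain engineered with DNA damage repair alterations.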

[7] = at 5.0 µM (retest, dose inferred, filed as 0.5)
[8] = at 50.0 µM (retest, dose inferred, filed as 5.0)

Measured: growth inhibition

CC(C)(C)c1ccc(C(C)(C)C)cc1
inactive: [1]; [7] 1% | [1]; [8] 3% | [1]; at 50.0 µM -10.7% | [2]; [7] -5% | [2]; [8] -4% | [2]; at 50.0 µM 6.55% | [3]; [7] 1% | [3]; [8] -9% | [3]; at 50.0 µM -20.4% | [4]; [7] 4% | [4]; [8] -7% | [4]; at 50.0 µM 50.8% | [5]; [7] 5% | [5]; [8] 13% | [5]; at 50.0 µM 3% | [6]; [7] -2% | [6]; [8] 1% | [6]; at 50.0 µM 1.55%

CC(=O)Oc1ccc2cc(-c3ccccc3OC(C)=O)c(=O)oc2c1
inactive: [1]; [7] 12% | [1]; [8] 23% | [1]; at 50.0 µM 48.1% | [2]; [7] -11% | [2]; [8] -15% | [2]; at 50.0 µM 43.7% | [3]; [7] 3% | [3]; [8] 30% | [4]; [7] -6% | [4]; [8] 31% | [4]; at 50.0 µM 30.2% | [5]; [7] -15% | [5]; [8] 8% | [5]; at 50.0 µM 57.8% | [6]; [7] 12% | [6]; [8] 0%
active: [3]; at 50.0 µM 77.2% | [6]; at 50.0 µM 74.5%

CC(CC=NCCN=CCC(C)CC(C)(C)C)CC(C)(C)C (stereo not given)
inactive: [1]; [7] 16% | [1]; [8] -2% | [2]; [7] -3% | [2]; [8] 3% | [2]; at 50.0 µM 68.3% | [3]; [7] 5% | [3]; [8] 45% | [4]; [7] 0% | [4]; [8] 10% | [4]; at 50.0 µM 30.1% | [5]; [7] -6% | [5]; [8] 3% | [6]; [7] 1% | [6]; [8] 20%
active: [1]; at 50.0 µM 97.9% | [3]; at 50.0 µM 91.3% | [5]; at 50.0 µM 96.3% | [6]; at 50.0 µM 98.4%

CSC(=S)NN=C(c1ccccn1)c1ccccn1
inactive: [2]; [7] 24% | [2]; [8] 31% | [4]; [7] 4% | [4]; [8] -19% | [5]; [7] -5% | [5]; at 50.0 µM -8.05% | [6]; at 50.0 µM 36%
active: [1]; [7] 78% | [1]; [8] 96% | [1]; at 50.0 µM 94% | [2]; at 50.0 µM 97.8% | [3]; [7] 92% | [3]; [8] 99% | [3]; at 50.0 µM 85.4% | [4]; at 50.0 µM 91.7% | [5]; [8] 96% | [6]; [7] 78% | [6]; [8] 80%

COc1ccccc1/C=N/Nc1nnc(N/N=C/c2ccccc2OC)c2ccccc12
active: [1]; at 50.0 µM 74.6% | [2]; [8] 73% | [2]; at 50.0 µM 95.8% | [3]; [8] 89% | [4]; [8] 82% | [4]; at 50.0 µM 97.3% | [5]; [8] 94% | [5]; at 50.0 µM 96.2% | [6]; [8] 99% | [6]; at 50.0 µM 93.4%
inactive: [1]; [7] -1% | [1]; [8] 56% | [2]; [7] 13% | [3]; [7] 10% | [3]; at 50.0 µM 58% | [4]; [7] -8% | [5]; [7] -5% | [6]; [7] -5%

O=C(O)CCC(c1ccccc1)(c1ccccc1)c1ccccc1
active: [1]; [8] 99% | [1]; at 50.0 µM 99.5% | [2]; [8] 100% | [2]; at 50.0 µM 99.7% | [3]; [8] 99% | [3]; at 50.0 µM 98.9% | [4]; [8] 99% | [4]; at 50.0 µM 99% | [5]; [7] 80% | [5]; at 50.0 µM 99.5% | [6]; [8] 99% | [6]; at 50.0 µM 99.2%
inactive: [1]; [7] 66% | [2]; [7] 53% | [3]; [7] 54% | [4]; [7] -59% | [5]; [8] -50% | [6]; [7] 64%

Cc1cc(CN(Cc2ccccc2)Cc2nc3ccccc3[nH]2)c(O)c(CN(Cc2nc3ccccc3[nH]2)Cc2nc3ccccc3[nH]2)c1
inactive: [1]; [7] 7% | [1]; [8] 44% | [2]; [7] -3% | [2]; [8] 24% | [3]; [7] 1% | [4]; [7] -5% | [4]; [8] 59% | [4]; at 50.0 µM 67.3% | [5]; [7] 3% | [5]; [8] 66% | [5]; at 50.0 µM 27.9% | [6]; [7] 2%
active: [1]; at 50.0 µM 73% | [2]; at 50.0 µM 72.5% | [3]; [8] 70% | [3]; at 50.0 µM 94.3% | [6]; [8] 79% | [6]; at 50.0 µM 93.3%

CCOC(=O)/C(=C/c1ccccc1Br)P(=O)(OCC)OCC
active: [1]; at 50.0 µM 71.2% | [5]; [8] 85% | [6]; [8] 74%
inactive: [1]; [7] 7% | [1]; [8] 39% | [2]; [7] -6% | [2]; [8] 60% | [2]; at 50.0 µM 35.8% | [3]; [7] -12% | [3]; [8] 38% | [3]; at 50.0 µM 41.9% | [4]; [7] 18% | [4]; [8] 53% | [4]; at 50.0 µM 33.5% | [5]; [7] -2% | [5]; at 50.0 µM 61.3% | [6]; [7] -18% | [6]; at 50.0 µM 30%

Nc1ccc(S(=O)(=O)N2CCCc3ccccc32)cc1
inactive: [1]; [7] 5% | [1]; [8] 20% | [2]; [7] 7% | [2]; [8] 21% | [2]; at 50.0 µM 56.9% | [3]; [7] 4% | [3]; [8] 34% | [4]; [7] 2% | [4]; [8] 23% | [5]; [7] 3% | [5]; [8] 28% | [6]; [7] 7% | [6]; [8] 40%
active: [1]; at 50.0 µM 83.7% | [3]; at 50.0 µM 84% | [4]; at 50.0 µM 74.2% | [5]; at 50.0 µM 82% | [6]; at 50.0 µM 74.4%

C1CNC(CCNCCSCCNCCC2=NCCN2)=N1
inactive: [1]; [7] 10% | [2]; [7] 1% | [3]; [7] 5% | [4]; [7] 5% | [5]; [7] -2% | [6]; [7] 1%
active: [1]; [8] 90% | [1]; at 50.0 µM 95.1% | [2]; [8] 75% | [2]; at 50.0 µM 84.2% | [3]; [8] 87% | [3]; at 50.0 µM 91.9% | [4]; [8] 72% | [4]; at 50.0 µM 83.2% | [5]; [8] 89% | [5]; at 50.0 µM 93.5% | [6]; [8] 91% | [6]; at 50.0 µM 94.3%

Reference: PubChem BioAssay (NCI)
